# Reference: PubChem BioAssay (NCATS)
# A number with no mark means an inactive call. Records with an inconclusive call do not appear. Calls of active or inactive are those of the source. Unless noted, calls follow the shape of the dose curve; as a rule, active = well fitted curve in the direction sought with a large enough effect; inconclusive = small, poorly fitted or top-dose-only effect, or another doubt; inactive = no such curve, though single readings can be large; an effect the other way counts as inactive or inconclusive. Where a SMILES comes first, the peptide text is derived from it.
# Assays:
# [1] = biological target: Glucocorticoid receptor (Homo sapiens) (UniProt P04150); test: GR-GFP Redistribution (AID 450;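 active = compounds whose dose series gives a full or clear partial fitted curve of increased nuclear translocation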; also: potency is read from the fitted curve at half-maximal effect)
# Chain of Glucocorticoid receptor (Homo sapiens) (P04150 whole entry, looked up, the tested form may be a part): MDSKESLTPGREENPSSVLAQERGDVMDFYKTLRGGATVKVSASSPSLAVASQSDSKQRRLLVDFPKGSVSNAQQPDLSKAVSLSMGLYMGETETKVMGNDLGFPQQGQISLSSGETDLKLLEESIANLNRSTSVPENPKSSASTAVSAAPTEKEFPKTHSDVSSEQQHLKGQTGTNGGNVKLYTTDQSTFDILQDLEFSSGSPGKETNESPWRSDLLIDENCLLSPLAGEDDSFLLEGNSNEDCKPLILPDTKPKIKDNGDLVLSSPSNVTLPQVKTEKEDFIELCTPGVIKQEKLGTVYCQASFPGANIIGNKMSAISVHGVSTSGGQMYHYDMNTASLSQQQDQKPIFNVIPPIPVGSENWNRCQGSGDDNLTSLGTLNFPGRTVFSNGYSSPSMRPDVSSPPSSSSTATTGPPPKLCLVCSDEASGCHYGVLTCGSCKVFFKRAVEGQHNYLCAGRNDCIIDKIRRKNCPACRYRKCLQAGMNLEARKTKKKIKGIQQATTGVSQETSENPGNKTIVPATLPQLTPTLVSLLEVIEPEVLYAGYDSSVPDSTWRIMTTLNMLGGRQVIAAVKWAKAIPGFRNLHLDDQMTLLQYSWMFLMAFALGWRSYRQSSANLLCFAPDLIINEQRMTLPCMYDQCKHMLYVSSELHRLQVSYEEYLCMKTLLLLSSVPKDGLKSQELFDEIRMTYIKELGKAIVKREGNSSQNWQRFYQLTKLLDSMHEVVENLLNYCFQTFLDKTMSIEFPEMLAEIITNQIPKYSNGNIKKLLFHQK
# [2] = biological target: Glucocorticoid receptor (Homo sapiens) (UniProt P04150); test: GR-EFC Redistribution (AID 451; calls by dose curve; also: potency is read from the fitted curve at half-maximal effect); conditions: CHO-K1 GR-EFC translocation, beta-gal luminescence, 2 h
# In short: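 CHO-K1 cells stably expressing nuclear-localized β-gal enzyme acceptor and GR fused C-terminally to the enzyme donor fragment; ligand-driven nuclear translocation restores β-gal by complementation. Compounds titrated up to 46 uM final, 2 h at 37 °C; luminescence read.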
# [3] = biological target: Mitogen-activated protein kinase 10 (Mus musculus) (UniProt Q61831); test: JNK3 AlphaScreen Assay (AID 530; active = well fitted curve in either direction with a large enough effect, not every such curve was filed as active;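 also: kinase came from lysate of stimulated human HepG2 cells; signal reports phosphorylation of biotinylated GST-cJun 1-79 at Ser73 with 10 µM ATP; % is scaled to controls: 0 for no effect and ±100 for the full control effect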)
# In short: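 Biotinylated GST-cJun(1-79) served as substrate for JNK3 in HepG2 lysates stimulated with IL-1beta and TNF-alpha. ATP was 10 uM final, pH 7.6. Ser73 phosphorylation was quantified by AlphaScreen (680 nm excitation).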
# [4] = biological target: ATP-dependent 6-phosphofructokinase (Trypanosoma brucei brucei) (UniProt O15648); test: qHTS Assay to Find Inhibitors of T. brucei phosphofructokinase: hit validation (AID 492961);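 also: luminescence reports ADP formed as PFK phosphorylates fructose-6-phosphate with ATP; % is scaled to controls: 0 for no effect and ±100 for the full control effect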
# Chain of ATP-dependent 6-phosphofructokinase (Trypanosoma brucei brucei) (O15648 whole entry, looked up): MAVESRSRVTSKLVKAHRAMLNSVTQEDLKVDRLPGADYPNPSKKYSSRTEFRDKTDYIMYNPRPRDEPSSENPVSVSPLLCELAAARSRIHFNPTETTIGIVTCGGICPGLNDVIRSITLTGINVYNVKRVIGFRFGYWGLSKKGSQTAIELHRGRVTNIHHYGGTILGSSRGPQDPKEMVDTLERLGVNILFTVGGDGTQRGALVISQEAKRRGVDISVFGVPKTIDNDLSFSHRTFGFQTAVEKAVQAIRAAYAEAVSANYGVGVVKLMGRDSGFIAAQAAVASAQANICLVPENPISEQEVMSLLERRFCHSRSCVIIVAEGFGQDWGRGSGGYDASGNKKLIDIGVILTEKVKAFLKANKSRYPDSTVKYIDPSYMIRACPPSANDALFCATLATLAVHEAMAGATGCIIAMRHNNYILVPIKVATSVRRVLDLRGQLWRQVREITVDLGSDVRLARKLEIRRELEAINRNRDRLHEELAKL
# In short: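 PFK 1.25 nM, F6P 0.5 mM, ATP 0.1 mM, MgCl2 5 mM, 0.1 M TEA pH 8.0, Tween20 0.01%, BSA 0.1%; 45 min RT. ADP-Glo two-step detection, luminescence. qHTS titration; curve fitting with curve-class categorization.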
# [5] = qHTS profiling for inhibitors of Plasmodium falciparum proliferation (AID 504749); also: nearly all actives have a fitted effect of over 60% in size; also: potency is read from the fitted curve at half-maximal effect;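 as to activity, negative = inhibition: 0% = DMSO vehicle and full inhibition = artemisinin control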; conditions: P. falciparum in erythrocytes, SYBR Green DNA, 72 h
# In short: (§1)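 Fluorescence of SYBR Green-bound parasite DNA, read at 485/535 nm, served as the growth measure. Infected erythrocytes were cultured with compound 72 h; artemisinin (0.29 uM) and DMSO wells defined the normalization range.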
# 3D7 = test: as above; conditions: P. falciparum in erythrocytes, SYBR Green DNA, 72 h; series mostly up to 28.7 µM
# In short: as §1
# CP191 = test: as above; conditions: P. falciparum in erythrocytes, SYBR Green DNA, 72 h; series mostly up to 28.7 µM
# In short: as §1
# CP192 = test: as above; conditions: P. falciparum in erythrocytes, SYBR Green DNA, 72 h; series mostly up to 28.7 µM
# In short: as §1
# CP237 = test: as above; conditions: P. falciparum in erythrocytes, SYBR Green DNA, 72 h; series mostly up to 28.7 µM
# In short: as §1
# CP262 = test: as above; conditions: P. falciparum in erythrocytes, SYBR Green DNA, 72 h; series mostly up to 28.7 µM
# In short: as §1
# CP268 = test: as above; conditions: P. falciparum in erythrocytes, SYBR Green DNA, 72 h; series mostly up to 28.7 µM
# In short: as §1
# Dd2 = test: as above; conditions: P. falciparum in erythrocytes, SYBR Green DNA, 72 h; series mostly up to 28.7 µM
# In short: as §1
# ECU = test: as above; conditions: P. falciparum in erythrocytes, SYBR Green DNA, 72 h; series mostly up to 28.7 µM
# In short: as §1
# GB4 = test: as above; conditions: P. falciparum in erythrocytes, SYBR Green DNA, 72 h; series mostly up to 28.7 µM
# In short: as §1
# HB3 = test: as above; conditions: P. falciparum in erythrocytes, SYBR Green DNA, 72 h; series mostly up to 28.7 µM
# In short: as §1
# PC49 = test: as above; conditions: P. falciparum in erythrocytes, SYBR Green DNA, 72 h; series mostly up to 28.7 µM
# In short: as §1
# TAB113 = test: as above; conditions: P. falciparum in erythrocytes, SYBR Green DNA, 72 h; series mostly up to 28.7 µM
# In short: as §1
# W2 = test: as above; conditions: P. falciparum in erythrocytes, SYBR Green DNA, 72 h; series mostly up to 28.7 µM
# In short: as §1
# [6] = biological target: Tyrosyl-DNA phosphodiesterase 1 (Homo sapiens) (UniProt Q9NUW8); test: Confirmation Assay for Inhibitors of Tyrosyl-DNA Phosphodiesterase (TDP1) (AID 489007); conditions: recombinant human TDP1 enzymatic activity, dose-response; also: potency is read from the fitted curve at half-maximal effect; nearly all actives have a fitted effect of over 40% in size
# Chain of Tyrosyl-DNA phosphodiesterase 1 (Homo sapiens) (Q9NUW8 whole entry, looked up): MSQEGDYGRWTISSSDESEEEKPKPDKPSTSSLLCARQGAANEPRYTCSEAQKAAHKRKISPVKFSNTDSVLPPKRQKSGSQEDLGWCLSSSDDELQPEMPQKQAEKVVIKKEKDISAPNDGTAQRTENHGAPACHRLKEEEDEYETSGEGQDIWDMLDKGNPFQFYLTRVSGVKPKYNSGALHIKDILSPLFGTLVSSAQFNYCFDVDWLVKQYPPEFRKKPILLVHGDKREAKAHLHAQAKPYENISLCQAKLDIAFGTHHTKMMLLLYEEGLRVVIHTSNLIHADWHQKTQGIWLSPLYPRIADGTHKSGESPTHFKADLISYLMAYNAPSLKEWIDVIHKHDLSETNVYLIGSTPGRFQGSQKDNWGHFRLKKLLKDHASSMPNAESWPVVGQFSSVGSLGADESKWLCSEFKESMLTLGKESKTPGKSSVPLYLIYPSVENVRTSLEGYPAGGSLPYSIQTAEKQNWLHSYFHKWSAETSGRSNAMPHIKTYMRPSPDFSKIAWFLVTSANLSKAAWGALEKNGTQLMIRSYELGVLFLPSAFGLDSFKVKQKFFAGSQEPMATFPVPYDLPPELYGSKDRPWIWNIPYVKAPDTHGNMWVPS
# In short: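 AlphaScreen read-out: streptavidin donor and anti-FITC acceptor beads (10 ug/ml) bind intact substrate, so Tdp1 removal of tyrosine-FITC lowers signal. Enzyme 1 nM, substrate 15 nM, 5 min reaction at room temperature after 15 min compound preincubation.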
# [7] = at 28.7 µM (top of the series), parasite line A
# [8] = at 28.7 µM (top of the series), parasite line B
smiles,measurement,setting,value
CCCC[C@H]1C(=O)N(c2ccccc2)N(c2ccc(O)cc2)C1=O,Potency,[1],> 20.6 µM
same,Potency,[2],> 20.6 µM
same,Potency,[3],inactive
same,Potency,[4],inactive
same,"activity, negative = inhibition","[5]; at 12.8 µM (top of the series), parasite line A",-7.31%
same,"activity, negative = inhibition","[5]; at 12.8 µM (top of the series), parasite line B",3.99%
same,Potency,3D7,inactive
same,Potency,CP191,inactive
same,Potency,CP192,inactive
same,Potency,CP237,inactive
same,Potency,CP262,inactive
same,Potency,CP268,inactive
same,Potency,Dd2,inactive
same,Potency,ECU,inactive
same,Potency,GB4,inactive
same,Potency,HB3,inactive
same,Potency,PC49,inactive
same,Potency,TAB113,inactive
same,Potency,W2,inactive
O=c1cc(-c2ccccc2O)oc2c1ccc1ccccc12,Potency,[1],> 46 µM
same,Potency,[2],> 46 µM
same,Potency,[3],inactive
O=c1cc(-c2ccccc2)oc2c1ccc1ccccc12,Potency,[1],> 46 µM
same,Potency,[2],> 46 µM
Cc1c(C(=O)O)c(O)cc2c1C(=O)c1c(O)c([C@@H]3O[C@H](CO)[C@@H](O)[C@H](O)[C@@H]3O)c(O)c(O)c1C2=O,Potency,[1],> 46 µM
same,Potency,[2],> 46 µM
same,Potency,[3],inactive
C[C@@](Cc1ccccc1)(NC(=O)CN)c1ccccc1,Potency,[1],> 46 µM
same,Potency,[2],> 46 µM
same,Potency,[3],inactive
same,Potency,[4],inactive
same,"activity, negative = inhibition",[5]; [7],17.9%
same,"activity, negative = inhibition",[5]; [8],2.96%
same,Potency,3D7,inactive
same,Potency,CP191,inactive
same,Potency,CP192,inactive
same,Potency,CP237,5.62 µM (active)
same,Potency,CP262,inactive
same,Potency,CP268,inactive
same,Potency,Dd2,12.6 µM (active)
same,Potency,ECU,inactive
same,Potency,GB4,8.49 µM (active)
same,Potency,HB3,inactive
same,Potency,PC49,3.55 µM (active)
same,Potency,TAB113,inactive
same,Potency,W2,3.79 µM (active)
CC(=O)O[C@H]1C(=O)[C@]2(C)[C@H]([C@H](OC(=O)c3ccccc3)[C@@]3(O)C[C@H](OC(=O)[C@@H](O)[C@@H](NC(=O)c4ccccc4)c4ccccc4)C(C)=C1C3(C)C)[C@]1(OC(C)=O)CO[C@@H]1C[C@@H]2O,Potency,[1],> 46 µM
same,Potency,[2],> 46 µM
same,Potency,[3],inactive
CN1CCc2c(sc3ncn4nc(-c5ccccc5O)nc4c23)C1,Potency,[1],> 20.6 µM
CCCC[C@H](CC)CN=C(N)NC(N)=NCCCCCCN=C(N)NC(N)=NC[C@@H](CC)CCCC,Potency,[1],> 20.6 µM
same,Potency,[2],> 20.6 µM
same,Potency,[3],inactive
COc1cccc(-c2nnc3sc(-c4cccs4)nn23)c1,Potency,[1],> 20.6 µM
N[C@@H](Cc1c[nH]c2ccccc12)C(=O)NCC(=O)O (H-Trp-Gly-OH),Potency,[1],> 46 µM
same,Potency,[2],> 46 µM
same,Potency,[3],inactive
CN1C[C@H](C(=O)N[C@]2(C)O[C@@]3(O)[C@H]4CCCN4C(=O)[C@@H](Cc4ccccc4)N3C2=O)C[C@H]2c3cccc4[nH]cc(c34)C[C@@H]21,Potency,[1],> 46 µM
same,Potency,[2],> 46 µM
same,Potency,[3],inactive
C[C@H]1[C@H](C)CC[C@@]2(C(=O)O)CC[C@]3(C)C(=CC[C@@H]4[C@@]5(C)CC[C@H](O)C(C)(C)[C@@H]5CC[C@@]43C)[C@@H]12,Potency,[1],> 46 µM
same,Potency,[2],> 46 µM
same,Potency,[3],inactive
Cc1oc2cc(O)cc(C)c2c(=O)c1-c1cnn(-c2ccccc2)c1,Potency,[1],> 20.6 µM
CN1CCc2cc3c(cc2C(=O)Cc2ccc4c(c2C1)OCO4)OCO3,Potency,[1],> 46 µM
same,Potency,[2],> 46 µM
same,Potency,[3],inactive
O=C1CC(N(O)C2CC(=O)N(Cc3ccccc3)C2=O)C(=O)N1Cc1ccccc1 (stereo not drawn),Potency,[1],> 20.6 µM
C=C1C[C@@]23C[C@]1(O)CC[C@@H]2[C@]12C=C[C@@H](O)[C@@](C)(C(=O)O1)[C@@H]2[C@@H]3C(=O)O,Potency,[1],> 46 µM
same,Potency,[2],> 46 µM
same,Potency,[3],inactive
CC1(C)CCC[C@@]2(C)[C@@H]1CC[C@]1(C)OC(=O)C[C@@H]21,Potency,[1],> 46 µM
same,Potency,[2],> 46 µM
same,Potency,[3],inactive
COc1cc2c(cc1OC)C(=O)N(C)CC2,Potency,[1],> 46 µM
same,Potency,[2],> 46 µM
same,Potency,[3],inactive
O=C(O)CCCC[C@@H]1SC[C@H]2NC(=O)N[C@H]12,Potency,[1],> 46 µM
same,Potency,[2],> 46 µM
C=C[C@@]1(C)C=C2CC[C@@H]3[C@](C)(CCC[C@@]3(C)C(=O)O)[C@H]2CC1,Potency,[1],> 46 µM
same,Potency,[2],> 46 µM
same,Potency,[3],inactive
CC(=O)c1ccc(NC(=O)c2ccc3nc(-c4ccco4)c(-c4ccco4)nc3c2)cc1,Potency,[6],7.08 µM (active)
CC(=C/C(=O)O)/C=C/c1ccc(Cl)o1,Potency,[6],39.8 µM (active)
CN(C)/C=C/C=C1C(=O)CCCC1=O,Potency,[6],89.1 µM (active)
CCOC(=O)N1CCC(N2Cc3cccc(C(=O)NCc4ccc5c(c4)OCO5)c3C2=O)CC1,Potency,[6],15.8 µM (active)
Cc1cc(C)c(C#N)c(SCc2ccccc2)n1,Potency,[6],112 µM (active)
CC1CCC(C(C)C)C(O)C1 (stereo not drawn),Potency,[4],inactive
same,"activity, negative = inhibition",[5]; [7],7.33%
same,"activity, negative = inhibition",[5]; [8],4.66%
same,Potency,3D7,inactive
same,Potency,CP191,inactive
same,Potency,CP192,inactive
same,Potency,CP237,inactive
same,Potency,CP262,inactive
same,Potency,CP268,inactive
same,Potency,Dd2,inactive
same,Potency,ECU,inactive
same,Potency,GB4,inactive
same,Potency,HB3,inactive
same,Potency,PC49,inactive
same,Potency,TAB113,inactive
same,Potency,W2,inactive
